Source: PubChem BioAssay
The list is not random: actives were taken first. Their share in the collection is about 1.6%.
KCNQ2 block: blocks the rat KCNQ2 potassium channel. O88943. CHO-K1 KCNQ2, FluxOR thallium flux, 20 min; stronger effect = lower value. B-score at 10 µM. 310,000 tested, 1.1% active;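 active means fluorescence ratio B-score at most minus 3 library SDs, with starting brightness B-score within 2 library SDs, cut at about -5.5 in these data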
KCNQ2 pot: potentiators of rat KCNQ2 potassium channel. AID 2239. O88943. 310,000 tested, 0.54% active. CHO-K1 KCNQ2, FluxOR thallium flux fluorescence; stronger effect = higher value. B-score at 10 µM;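 active means fluorescence ratio B-score at least 3 SD of library B-scores, with initial fluorescence B-score within 3 of them, cut at about 5.3 in these data; same plate scores as AID 2156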;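 further: B-score of peak minus minimum over baseline fluorescence ratio after K+ and Tl+ stimulus; positive B-score means potentiation of KCNQ2 with more thallium influx and brighter signal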
Kir21 confirm: confirmation of mouse Kir2.1 potassium channel inhibitors | shares compounds with KCNQ2 pot | Kir2.1-expressing cells, FluxOR thallium flux fluorescence; stronger effect = lower value | Tl flux remaining, % of negative control (stronger effect = lower value), % at 10 µM | 2,300 tested, 41% active;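 active means Primary-screen hit whose thallium flux fell at least 3 control SD below untreated wells in both duplicates, with normal baseline fluorescence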;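 further: 0% = blank wells without stimulus and 100% = stimulated no-compound controls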
HEK293 ctr: counter-screen for Kir2.1 inhibitors: effect in parental HEK293 cells. FluxOR thallium flux fluorescence; 0% = unstimulated blank wells. 2,300 tested, 19% active. FluxOR signal as % of negative control (100 = no effect), % at 10 µM. shares compounds with KCNQ2 pot;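 active means dye signal at least 3 control SD above or below untreated wells in both duplicates, raw fluorescence within 3, either direction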;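 further: percent is based on the flux ratio of peak minus minimum fluorescence over baseline F0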
CHO-K1 Tl ctr: parental CHO-K1 activity in KCNQ2 potentiator counter-screen; shares compounds with KCNQ2 pot; parental CHO-K1 cells, FluxOR thallium flux fluorescence; zero = vehicle mean+3SD, 100% = vehicle-minus-blank window; activity increase over 3SD of controls, % at 10 µM; 1,200 tested, 43% active;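 active means signal rise of at least 3 SD above the untreated control mean, in both duplicate wells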;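 further: counter screen of KCNQ2 potentiator hits so any rise reflects channel-independent effects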
KCNQ1 sel pot: human KCNQ1 counter-target activity of KCNQ2 potentiators. shares compounds with KCNQ2 pot. CHO KCNQ1 stable, FluxOR thallium flux fluorescence; beyond 3SD, as % of vehicle-control signal. activation over 3SD threshold, % at 10 µM. 1,200 tested, 28% active. AID 2283;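 active means fluorescence ratio rise of at least 3 SD of vehicle wells above their mean, in both replicate wells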;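 further: 0% = vehicle mean plus 3 SD and 100% = vehicle minus unstimulated blank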
Target sequence (P51787 whole entry, looked up): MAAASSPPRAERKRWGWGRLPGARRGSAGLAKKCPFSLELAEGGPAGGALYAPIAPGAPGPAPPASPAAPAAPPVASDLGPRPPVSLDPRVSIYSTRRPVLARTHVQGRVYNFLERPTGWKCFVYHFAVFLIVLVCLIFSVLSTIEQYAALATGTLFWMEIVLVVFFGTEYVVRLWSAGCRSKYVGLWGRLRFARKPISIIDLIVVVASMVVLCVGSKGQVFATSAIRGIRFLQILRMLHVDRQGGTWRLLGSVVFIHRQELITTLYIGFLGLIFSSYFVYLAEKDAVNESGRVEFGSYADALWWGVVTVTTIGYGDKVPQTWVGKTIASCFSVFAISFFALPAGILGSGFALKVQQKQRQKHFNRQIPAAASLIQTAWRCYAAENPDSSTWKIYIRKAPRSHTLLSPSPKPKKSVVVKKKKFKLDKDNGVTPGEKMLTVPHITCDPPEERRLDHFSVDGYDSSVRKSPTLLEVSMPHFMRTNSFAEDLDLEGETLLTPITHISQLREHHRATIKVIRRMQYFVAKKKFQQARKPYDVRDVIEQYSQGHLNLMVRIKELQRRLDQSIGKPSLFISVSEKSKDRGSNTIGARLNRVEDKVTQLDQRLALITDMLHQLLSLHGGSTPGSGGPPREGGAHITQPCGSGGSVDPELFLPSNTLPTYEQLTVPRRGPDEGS
KCNQ2 pot conf: confirmation of rat KCNQ2 potassium channel potentiators; shares compounds with KCNQ2 pot; CHO-KCNQ2 cells, FluxOR thallium flux fluorescence; potentiation, less the hit threshold, % at 10 µM; 1,200 tested, 68% active;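 active means fluorescence ratio rising 3 SD or more over the vehicle control mean in both replicates, plus primary screen hit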;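 further: peak minus minimum thallium fluorescence divided by baseline after K/Tl stimulus; 0% = vehicle mean plus 3 SD and 100% = vehicle minus unstimulated blank difference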
Kir21 spec: selectivity of KCNQ2 potentiators: effect on mouse Kir2.1; shares compounds with KCNQ2 pot; HEK293 Kir2.1, FluxOR thallium flux fluorescence; activity over 3SD threshold, % at 10 µM; 1,200 tested, 2% active; AID 2345;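 active means fluorescence ratio rise of at least 3 SD above the vehicle-control mean, seen in both replicates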;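 further: 0% = vehicle mean plus 3 SD and 100% = vehicle minus no-stimulus blank window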
KCNQ2 W236L pot: rat KCNQ2 W236L mutant potentiation by KCNQ2 potentiators | shares compounds with KCNQ2 pot | CHO KCNQ2-W236L, automated patch clamp current | current increase over 3SD of negative controls (%), stronger effect = higher value, % at 25 µM | 940 tested, 10% active;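 active means current increase at least 3 SD of the untreated controls above them in both duplicate recordings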
* = called active by the depositor; i = inactive; / = no result given.

SMILES	KCNQ2 block	KCNQ2 pot	Kir21 confirm	HEK293 ctr	others
COc1ccc(-c2nc(=S)c3ccc4ccccc4c3[nH]2)cc1	i	20*	i	152%*	CHO-K1 Tl ctr=-16;KCNQ1 sel pot=-48;KCNQ2 pot conf=23*;Kir21 spec=-31;KCNQ2 W236L pot=i
CCOC(=O)C1C(=O)C=C(c2ccc([N+](=O)[O-])cc2)CC1c1ccccc1 (configuration not stated)	i	/	/	/
c1ccc(CC2CCN(C(c3cccs3)c3nnnn3C3CCCC3)CC2)cc1 (configuration not stated)	i	/	/	/
COc1ccc(CCNC(=O)Cn2c(=O)n(-c3ccc(F)cc3F)c(=O)c3sccc32)cc1OC	i	/	/	/
COc1ccc(OC)c(NC(=O)c2ccc(Cl)cc2)c1	i	6.5*	i	i	CHO-K1 Tl ctr=-10;KCNQ1 sel pot=-12;KCNQ2 pot conf=9.8*;Kir21 spec=-27;KCNQ2 W236L pot=i
S=c1[nH]nc(COc2ccccc2)n1/N=C/c1cccc(Cl)c1Cl	i	/	/	/
CCCCc1c(O)nc(SCC(=O)N2CCCCC2)[nH]c1=O	i	/	/	/
Cc1cc(-n2c(C)cc(C(=O)CSc3nnnn3-c3ccccc3)c2C)no1	i	3	/	/
CSc1nnc(NC(=O)c2nc(S(=O)(=O)Cc3ccccc3)ncc2Cl)s1	i	14*	i	i	CHO-K1 Tl ctr=23*;KCNQ1 sel pot=18*;KCNQ2 pot conf=83*;Kir21 spec=-48;KCNQ2 W236L pot=32%*
CCCCn1c(SCC(=O)Nc2cc(C)on2)nnc1-c1cccs1	i	0.63	/	/
CCOC(=O)c1sc(=S)n(-c2ccccc2)c1NC(C)=O	i	7.5*	/	/	CHO-K1 Tl ctr=35*;KCNQ1 sel pot=3.6*;KCNQ2 pot conf=7.8*;Kir21 spec=-61;KCNQ2 W236L pot=i
O=C(CNCC1CCCCC1)Nc1ccc(OC(F)(F)F)cc1	i	15*	i	i	CHO-K1 Tl ctr=0.6*;KCNQ1 sel pot=-17;KCNQ2 pot conf=35*;Kir21 spec=-34;KCNQ2 W236L pot=i
O=S(=O)(c1ccc(Cl)cc1)N1CCCC1c1nc2ccccc2s1 (configuration not stated)	i	/	/	/
CCNC(=O)CN(C1CCCCC1)S(=O)(=O)c1ccc(F)cc1	i	/	/	/
CC(CNS(=O)(=O)c1cc(Cl)ccc1Cl)CN(C)C (configuration not stated)	i	0.15	/	/
CCC(=O)NCc1ccc(-c2nc3ncccc3o2)cc1	i	0.01	/	/
CCC(O)(CC)C(=O)N(Nc1ccc(C)cc1)c1ccc(C)cc1	i	5.6*	i	i	CHO-K1 Tl ctr=-6;KCNQ1 sel pot=-4;KCNQ2 pot conf=-1;Kir21 spec=-42;KCNQ2 W236L pot=37%*
OCc1ccc(O)c2ncccc12	i	/	/	/
Cc1ccc(/C=N/n2c(COc3ccccc3)n[nH]c2=S)cc1	i	/	/	/
CCC(C(=O)NC(C)(C)C)N(Cc1ccco1)C(=O)CNS(=O)(=O)c1ccc(OC)cc1 (configuration not stated)	i	0.93	/	/
O=C(COC(=O)CCC(=O)c1cccs1)NCc1ccc(Cl)cc1	i	0.13	/	/
COc1cc(/C=C/c2cc[n+](C)cc2)ccc1OCC(=O)Nc1ccccc1	i	2.3	/	/
C(=C\c1ccccc1)/CSc1nnc(-c2ccccn2)n1Cc1ccco1	-5.8*	-5.8	60%*	i
CCCCCC/C(C)=C1/SC(=S)NC1=O	i	22*	i	438%*	CHO-K1 Tl ctr=6.0*;KCNQ1 sel pot=-23;KCNQ2 pot conf=104*;Kir21 spec=-3;KCNQ2 W236L pot=71%*
CN(CC(=O)Nc1cccc(F)c1)C(=O)c1cccc(S(=O)(=O)N2CC3(C)CC2CC(C)(C)C3)c1 (configuration not stated)	i	9.2*	i	i	CHO-K1 Tl ctr=92*;KCNQ1 sel pot=16*;KCNQ2 pot conf=1.7*;Kir21 spec=-27;KCNQ2 W236L pot=i
CCn1c(SC/C=C/c2ccccc2)nnc1-c1cccs1	i	/	48%*	i
CCN(c1nc(C)cc(OC)n1)S(=O)(=O)c1ccccc1	i	/	56%*	74%*
COC(=O)NNC(=O)C(C)Oc1ccc(Cl)cc1Cl (configuration not stated)	i	/	/	/
Cc1cc(C)cc(NC(=O)CSc2ccc(-c3cccs3)nn2)c1	i	/	/	/
